Columns and labels:
Experiment in all cases: log2 ratio of Biotin-Ahx-Ub-VS probe labelling (fragment/DMSO); higher = less target engagement (more negative = stronger competition), active = hit call of the paper (q ≤ 0.05, log2 ratio ≤ -1)
Conditions in all cases: compound concentration: 200 uM; treatment time: 3 h
USP42 = target: T1, USP42 (UniProt Q9H9J4)
T1 sequence (whole entry): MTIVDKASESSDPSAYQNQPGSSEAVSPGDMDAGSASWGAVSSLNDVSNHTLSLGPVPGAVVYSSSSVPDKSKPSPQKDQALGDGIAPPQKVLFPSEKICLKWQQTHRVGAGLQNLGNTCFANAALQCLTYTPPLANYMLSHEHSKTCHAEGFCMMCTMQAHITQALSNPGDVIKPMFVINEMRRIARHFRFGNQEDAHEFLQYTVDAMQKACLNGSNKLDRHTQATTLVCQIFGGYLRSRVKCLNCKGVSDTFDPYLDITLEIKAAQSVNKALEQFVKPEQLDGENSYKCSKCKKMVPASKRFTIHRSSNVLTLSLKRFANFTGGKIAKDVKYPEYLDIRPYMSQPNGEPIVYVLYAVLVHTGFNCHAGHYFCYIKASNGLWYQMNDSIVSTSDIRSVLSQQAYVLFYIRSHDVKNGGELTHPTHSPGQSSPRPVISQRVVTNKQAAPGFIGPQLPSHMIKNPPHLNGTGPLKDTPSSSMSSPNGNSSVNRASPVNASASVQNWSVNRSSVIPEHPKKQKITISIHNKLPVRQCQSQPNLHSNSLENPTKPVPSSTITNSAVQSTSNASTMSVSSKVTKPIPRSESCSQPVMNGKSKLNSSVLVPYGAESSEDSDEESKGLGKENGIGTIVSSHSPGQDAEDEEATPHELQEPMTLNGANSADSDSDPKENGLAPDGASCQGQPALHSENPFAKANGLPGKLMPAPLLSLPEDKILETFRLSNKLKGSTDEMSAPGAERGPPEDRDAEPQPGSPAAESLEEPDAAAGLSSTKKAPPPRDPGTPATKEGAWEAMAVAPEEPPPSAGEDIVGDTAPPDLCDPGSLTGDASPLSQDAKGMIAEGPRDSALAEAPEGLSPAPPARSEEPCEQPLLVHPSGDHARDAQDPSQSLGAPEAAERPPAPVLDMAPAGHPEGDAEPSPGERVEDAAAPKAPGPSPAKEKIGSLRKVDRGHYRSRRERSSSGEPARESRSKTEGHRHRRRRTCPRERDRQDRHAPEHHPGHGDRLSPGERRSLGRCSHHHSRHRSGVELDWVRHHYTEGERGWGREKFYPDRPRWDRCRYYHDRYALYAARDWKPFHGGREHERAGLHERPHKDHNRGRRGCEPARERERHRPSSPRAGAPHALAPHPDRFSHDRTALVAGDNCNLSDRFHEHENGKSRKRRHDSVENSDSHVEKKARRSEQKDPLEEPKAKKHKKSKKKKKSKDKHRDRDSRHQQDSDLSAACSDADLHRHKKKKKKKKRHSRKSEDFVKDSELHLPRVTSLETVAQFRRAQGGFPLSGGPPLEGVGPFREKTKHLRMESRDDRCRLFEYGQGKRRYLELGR
Method in brief: (§1)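 Each value is an average log2 ratio of fragment to vehicle, tested by unpaired t-test. The underlying Spectronaut label-free quantities were global-median-normalised, and only proteins with ≥2 unique peptides were included. Triplicate HEK293T lysate samples (495 µg) were exposed to fragment at 200 µM or vehicle for 3 h, then to Biotin-Ahx-Ub-VS at 0.5 µM final for 1 h, before NeutrAvidin enrichment of labelled DUBs, LysC and trypsin digestion, and diaPASEF LC-MS/MS.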

USP46 = USP46 (UniProt P62068)
Method in brief: as §1

USP47 = target: T2, USP47 (UniProt Q96K76)
T2 sequence (whole entry): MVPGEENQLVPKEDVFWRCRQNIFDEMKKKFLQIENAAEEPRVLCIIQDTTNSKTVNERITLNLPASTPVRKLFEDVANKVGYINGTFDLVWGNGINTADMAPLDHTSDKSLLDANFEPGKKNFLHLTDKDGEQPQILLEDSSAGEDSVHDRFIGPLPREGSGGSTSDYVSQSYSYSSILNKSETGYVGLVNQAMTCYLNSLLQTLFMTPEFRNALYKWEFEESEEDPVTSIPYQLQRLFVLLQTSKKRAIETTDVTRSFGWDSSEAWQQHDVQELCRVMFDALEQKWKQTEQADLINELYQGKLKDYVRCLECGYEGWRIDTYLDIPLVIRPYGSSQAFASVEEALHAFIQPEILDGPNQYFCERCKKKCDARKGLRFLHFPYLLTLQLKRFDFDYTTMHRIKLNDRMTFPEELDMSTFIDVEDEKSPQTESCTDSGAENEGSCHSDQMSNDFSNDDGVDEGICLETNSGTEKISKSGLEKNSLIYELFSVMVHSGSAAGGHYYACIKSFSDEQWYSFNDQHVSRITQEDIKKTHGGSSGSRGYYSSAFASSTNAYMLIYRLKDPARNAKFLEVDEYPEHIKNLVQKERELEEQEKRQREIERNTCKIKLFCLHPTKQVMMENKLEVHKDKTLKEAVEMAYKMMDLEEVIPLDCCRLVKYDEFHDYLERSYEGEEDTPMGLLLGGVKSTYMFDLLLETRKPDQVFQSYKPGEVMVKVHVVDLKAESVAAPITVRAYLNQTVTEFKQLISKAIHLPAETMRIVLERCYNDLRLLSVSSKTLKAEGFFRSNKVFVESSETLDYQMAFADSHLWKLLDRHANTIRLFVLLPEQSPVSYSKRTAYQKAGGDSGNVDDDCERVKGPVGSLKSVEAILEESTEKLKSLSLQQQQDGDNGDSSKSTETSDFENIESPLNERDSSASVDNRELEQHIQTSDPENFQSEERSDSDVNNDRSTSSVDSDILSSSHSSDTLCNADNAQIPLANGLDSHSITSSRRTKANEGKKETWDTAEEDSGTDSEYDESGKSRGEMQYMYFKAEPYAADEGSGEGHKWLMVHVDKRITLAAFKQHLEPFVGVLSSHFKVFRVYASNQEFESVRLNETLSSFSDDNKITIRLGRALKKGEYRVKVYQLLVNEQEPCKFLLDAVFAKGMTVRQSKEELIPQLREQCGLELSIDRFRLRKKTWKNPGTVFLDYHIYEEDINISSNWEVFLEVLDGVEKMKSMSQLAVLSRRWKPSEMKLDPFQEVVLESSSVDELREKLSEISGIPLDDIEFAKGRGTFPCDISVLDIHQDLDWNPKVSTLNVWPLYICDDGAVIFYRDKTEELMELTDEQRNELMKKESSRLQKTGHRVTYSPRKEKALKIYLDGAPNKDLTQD
Method in brief: as §1

USP48 = target: T3, USP48 (UniProt Q86UV5)
T3 sequence (whole entry): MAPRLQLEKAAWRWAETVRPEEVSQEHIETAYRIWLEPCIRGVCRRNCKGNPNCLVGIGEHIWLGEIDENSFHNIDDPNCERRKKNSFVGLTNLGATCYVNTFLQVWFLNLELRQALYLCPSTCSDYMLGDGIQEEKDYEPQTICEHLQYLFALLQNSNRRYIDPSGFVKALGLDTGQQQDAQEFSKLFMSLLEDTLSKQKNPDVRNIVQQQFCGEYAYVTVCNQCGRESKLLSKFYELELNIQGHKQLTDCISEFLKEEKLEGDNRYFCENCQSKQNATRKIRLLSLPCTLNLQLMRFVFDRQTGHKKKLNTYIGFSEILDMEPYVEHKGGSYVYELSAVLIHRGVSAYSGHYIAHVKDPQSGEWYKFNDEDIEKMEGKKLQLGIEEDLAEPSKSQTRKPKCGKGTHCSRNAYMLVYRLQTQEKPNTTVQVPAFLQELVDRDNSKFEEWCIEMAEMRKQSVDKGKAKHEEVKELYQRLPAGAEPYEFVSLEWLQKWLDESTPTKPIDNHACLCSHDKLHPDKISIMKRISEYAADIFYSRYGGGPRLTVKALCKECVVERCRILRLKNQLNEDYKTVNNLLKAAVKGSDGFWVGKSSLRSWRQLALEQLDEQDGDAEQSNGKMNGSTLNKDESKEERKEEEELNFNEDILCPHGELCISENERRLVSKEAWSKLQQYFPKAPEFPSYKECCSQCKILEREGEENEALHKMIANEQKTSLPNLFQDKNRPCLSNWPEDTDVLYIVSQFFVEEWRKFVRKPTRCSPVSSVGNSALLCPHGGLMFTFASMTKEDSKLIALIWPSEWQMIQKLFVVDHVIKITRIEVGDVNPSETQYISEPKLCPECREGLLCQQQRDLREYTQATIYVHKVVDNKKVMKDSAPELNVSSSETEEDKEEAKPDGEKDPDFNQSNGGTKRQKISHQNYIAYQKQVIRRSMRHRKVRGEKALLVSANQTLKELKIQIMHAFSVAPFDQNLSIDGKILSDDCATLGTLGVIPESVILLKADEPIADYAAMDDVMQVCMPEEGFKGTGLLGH
Method in brief: as §1

USP5 = target: T4, USP5 (UniProt P45974)
T4 sequence (whole entry): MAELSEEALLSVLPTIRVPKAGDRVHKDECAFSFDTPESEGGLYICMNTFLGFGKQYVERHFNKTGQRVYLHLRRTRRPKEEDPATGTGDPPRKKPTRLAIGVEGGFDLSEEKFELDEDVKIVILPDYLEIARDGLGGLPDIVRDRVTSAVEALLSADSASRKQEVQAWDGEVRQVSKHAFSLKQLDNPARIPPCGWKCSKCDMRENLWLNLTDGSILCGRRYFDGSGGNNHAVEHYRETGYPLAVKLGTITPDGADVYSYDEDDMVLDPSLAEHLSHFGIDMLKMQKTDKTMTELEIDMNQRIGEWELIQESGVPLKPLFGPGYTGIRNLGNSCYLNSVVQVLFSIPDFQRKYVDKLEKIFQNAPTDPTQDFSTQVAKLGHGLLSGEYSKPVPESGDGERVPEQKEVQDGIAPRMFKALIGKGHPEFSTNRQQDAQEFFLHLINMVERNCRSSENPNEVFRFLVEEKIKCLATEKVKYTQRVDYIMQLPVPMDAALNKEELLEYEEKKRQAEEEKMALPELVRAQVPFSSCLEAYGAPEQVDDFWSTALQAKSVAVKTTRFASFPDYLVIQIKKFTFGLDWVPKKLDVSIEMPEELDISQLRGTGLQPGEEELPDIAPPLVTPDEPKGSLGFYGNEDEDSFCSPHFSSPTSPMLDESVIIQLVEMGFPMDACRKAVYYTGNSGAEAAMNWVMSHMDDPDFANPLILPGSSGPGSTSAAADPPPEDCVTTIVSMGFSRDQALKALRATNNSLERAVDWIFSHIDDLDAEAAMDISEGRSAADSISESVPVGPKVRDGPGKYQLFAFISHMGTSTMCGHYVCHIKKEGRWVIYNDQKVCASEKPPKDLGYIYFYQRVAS
Method in brief: as §1

USP54 = USP54 (UniProt Q70EL1)
Method in brief: as §1

USP7 = USP7 (UniProt Q93009)
Method in brief: as §1

USP8 = target: T5, USP8 (UniProt P40818)
T5 sequence (whole entry): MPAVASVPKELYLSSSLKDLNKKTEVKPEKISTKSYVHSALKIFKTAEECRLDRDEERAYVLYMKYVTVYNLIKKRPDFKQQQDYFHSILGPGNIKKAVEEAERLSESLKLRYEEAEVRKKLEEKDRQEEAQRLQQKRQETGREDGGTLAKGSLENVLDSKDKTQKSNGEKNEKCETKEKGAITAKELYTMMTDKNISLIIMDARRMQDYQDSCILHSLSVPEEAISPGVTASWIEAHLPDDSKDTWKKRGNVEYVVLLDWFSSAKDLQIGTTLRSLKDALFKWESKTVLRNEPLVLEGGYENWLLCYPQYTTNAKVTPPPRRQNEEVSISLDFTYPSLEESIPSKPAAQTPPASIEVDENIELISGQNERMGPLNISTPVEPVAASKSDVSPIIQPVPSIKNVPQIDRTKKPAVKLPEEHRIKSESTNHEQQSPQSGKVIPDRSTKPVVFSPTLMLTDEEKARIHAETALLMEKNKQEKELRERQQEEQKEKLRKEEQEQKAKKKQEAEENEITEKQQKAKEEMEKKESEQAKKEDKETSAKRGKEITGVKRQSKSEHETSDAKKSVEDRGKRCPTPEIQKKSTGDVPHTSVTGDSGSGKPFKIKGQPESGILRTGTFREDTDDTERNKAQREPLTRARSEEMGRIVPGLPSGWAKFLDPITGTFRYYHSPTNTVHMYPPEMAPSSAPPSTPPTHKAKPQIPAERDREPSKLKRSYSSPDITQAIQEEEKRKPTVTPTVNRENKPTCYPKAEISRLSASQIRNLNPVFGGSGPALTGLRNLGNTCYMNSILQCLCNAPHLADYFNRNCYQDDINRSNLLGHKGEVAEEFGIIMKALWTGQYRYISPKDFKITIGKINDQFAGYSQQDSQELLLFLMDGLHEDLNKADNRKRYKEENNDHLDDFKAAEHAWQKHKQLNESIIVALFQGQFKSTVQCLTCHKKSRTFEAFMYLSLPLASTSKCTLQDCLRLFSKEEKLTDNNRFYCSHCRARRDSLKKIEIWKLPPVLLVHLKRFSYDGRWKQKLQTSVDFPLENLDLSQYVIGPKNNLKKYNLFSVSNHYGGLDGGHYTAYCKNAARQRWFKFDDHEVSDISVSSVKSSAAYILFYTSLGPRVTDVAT
Method in brief: as §1

USP9X = USP9X (UniProt Q93008)
Method in brief: as §1

UniProt O00487 = target: UniProt O00487
Method in brief: as §1

Measured: log2 ratio of Biotin-Ahx-Ub-VS probe labelling

USP54, sequence (Q70EL1 whole entry): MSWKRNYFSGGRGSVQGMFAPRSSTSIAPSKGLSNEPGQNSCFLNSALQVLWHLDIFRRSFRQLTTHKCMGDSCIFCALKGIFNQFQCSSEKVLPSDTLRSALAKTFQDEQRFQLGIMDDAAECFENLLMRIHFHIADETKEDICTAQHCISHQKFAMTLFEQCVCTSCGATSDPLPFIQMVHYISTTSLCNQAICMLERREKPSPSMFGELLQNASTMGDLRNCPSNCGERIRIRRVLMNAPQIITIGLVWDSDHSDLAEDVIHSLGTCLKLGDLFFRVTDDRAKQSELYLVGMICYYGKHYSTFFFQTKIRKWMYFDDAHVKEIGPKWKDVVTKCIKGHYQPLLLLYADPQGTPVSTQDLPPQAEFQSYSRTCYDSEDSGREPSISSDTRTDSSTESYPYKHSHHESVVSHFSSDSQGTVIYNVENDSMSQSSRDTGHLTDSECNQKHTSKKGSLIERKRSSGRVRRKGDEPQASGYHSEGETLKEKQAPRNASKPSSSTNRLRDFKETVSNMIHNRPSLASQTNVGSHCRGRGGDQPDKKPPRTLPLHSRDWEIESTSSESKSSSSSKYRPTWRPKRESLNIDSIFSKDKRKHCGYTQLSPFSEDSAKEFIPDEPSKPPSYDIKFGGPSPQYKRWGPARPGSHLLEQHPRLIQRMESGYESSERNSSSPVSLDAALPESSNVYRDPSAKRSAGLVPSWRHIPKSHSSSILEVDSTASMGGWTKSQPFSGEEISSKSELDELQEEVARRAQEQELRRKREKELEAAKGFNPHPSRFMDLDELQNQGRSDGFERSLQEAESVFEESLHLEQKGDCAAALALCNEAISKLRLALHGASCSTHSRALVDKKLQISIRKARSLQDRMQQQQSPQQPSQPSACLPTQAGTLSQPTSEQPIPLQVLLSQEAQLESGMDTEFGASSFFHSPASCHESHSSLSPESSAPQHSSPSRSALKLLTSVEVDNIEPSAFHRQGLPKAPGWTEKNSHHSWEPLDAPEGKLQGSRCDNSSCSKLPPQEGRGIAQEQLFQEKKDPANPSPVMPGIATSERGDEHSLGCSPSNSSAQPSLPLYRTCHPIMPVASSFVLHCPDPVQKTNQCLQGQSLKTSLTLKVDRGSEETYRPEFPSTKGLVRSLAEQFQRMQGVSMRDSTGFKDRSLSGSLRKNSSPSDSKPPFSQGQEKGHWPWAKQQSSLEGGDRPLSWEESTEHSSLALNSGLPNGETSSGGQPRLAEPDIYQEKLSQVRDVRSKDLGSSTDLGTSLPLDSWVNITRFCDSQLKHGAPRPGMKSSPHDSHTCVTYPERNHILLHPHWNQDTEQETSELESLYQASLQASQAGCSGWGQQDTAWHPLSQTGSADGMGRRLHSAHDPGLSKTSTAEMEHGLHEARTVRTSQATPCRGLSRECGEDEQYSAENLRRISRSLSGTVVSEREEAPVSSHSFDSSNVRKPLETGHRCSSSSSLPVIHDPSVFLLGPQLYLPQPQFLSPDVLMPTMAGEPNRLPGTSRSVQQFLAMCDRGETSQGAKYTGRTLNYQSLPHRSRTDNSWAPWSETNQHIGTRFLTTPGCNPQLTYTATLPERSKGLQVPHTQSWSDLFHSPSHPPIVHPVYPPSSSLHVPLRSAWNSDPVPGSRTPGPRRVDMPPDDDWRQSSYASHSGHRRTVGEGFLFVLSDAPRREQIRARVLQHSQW
USP46, sequence (P62068 whole entry): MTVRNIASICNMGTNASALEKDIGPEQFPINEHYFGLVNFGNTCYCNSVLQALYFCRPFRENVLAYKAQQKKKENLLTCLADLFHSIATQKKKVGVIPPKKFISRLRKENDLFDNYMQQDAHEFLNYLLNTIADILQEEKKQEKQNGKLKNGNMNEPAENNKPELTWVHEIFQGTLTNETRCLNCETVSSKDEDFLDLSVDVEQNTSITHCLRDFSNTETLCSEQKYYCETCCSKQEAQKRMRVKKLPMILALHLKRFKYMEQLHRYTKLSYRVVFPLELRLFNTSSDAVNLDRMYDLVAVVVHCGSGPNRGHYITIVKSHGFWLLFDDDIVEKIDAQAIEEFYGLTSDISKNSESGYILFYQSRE
USP7, sequence (Q93009 whole entry, looked up): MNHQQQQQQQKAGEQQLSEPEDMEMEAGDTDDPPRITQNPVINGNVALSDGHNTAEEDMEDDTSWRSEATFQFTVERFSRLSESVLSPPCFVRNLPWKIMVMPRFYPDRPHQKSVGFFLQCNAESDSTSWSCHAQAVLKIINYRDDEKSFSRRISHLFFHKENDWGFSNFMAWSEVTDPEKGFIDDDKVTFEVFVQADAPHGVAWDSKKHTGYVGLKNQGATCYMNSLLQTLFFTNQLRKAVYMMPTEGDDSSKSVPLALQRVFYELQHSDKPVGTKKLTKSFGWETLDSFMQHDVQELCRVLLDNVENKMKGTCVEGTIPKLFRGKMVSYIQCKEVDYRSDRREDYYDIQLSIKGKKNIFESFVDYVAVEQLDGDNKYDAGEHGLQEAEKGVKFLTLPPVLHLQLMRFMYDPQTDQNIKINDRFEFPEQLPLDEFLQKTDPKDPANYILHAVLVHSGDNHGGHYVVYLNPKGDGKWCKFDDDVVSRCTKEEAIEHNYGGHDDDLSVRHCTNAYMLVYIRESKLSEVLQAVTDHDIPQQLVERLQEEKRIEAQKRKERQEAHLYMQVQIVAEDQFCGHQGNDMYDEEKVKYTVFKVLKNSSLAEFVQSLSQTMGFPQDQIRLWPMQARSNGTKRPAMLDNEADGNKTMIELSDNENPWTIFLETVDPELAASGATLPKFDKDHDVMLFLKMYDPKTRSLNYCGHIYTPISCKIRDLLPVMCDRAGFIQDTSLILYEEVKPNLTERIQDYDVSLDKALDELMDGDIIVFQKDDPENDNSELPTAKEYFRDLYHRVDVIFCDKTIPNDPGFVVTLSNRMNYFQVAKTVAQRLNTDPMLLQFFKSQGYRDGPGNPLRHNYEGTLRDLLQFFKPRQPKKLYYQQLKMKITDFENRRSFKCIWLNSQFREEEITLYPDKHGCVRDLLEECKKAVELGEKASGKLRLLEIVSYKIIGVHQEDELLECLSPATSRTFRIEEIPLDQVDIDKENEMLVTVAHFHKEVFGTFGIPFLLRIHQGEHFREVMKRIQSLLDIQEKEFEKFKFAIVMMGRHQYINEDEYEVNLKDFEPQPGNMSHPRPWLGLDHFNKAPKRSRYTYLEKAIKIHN
UniProt O00487, sequence (O00487 whole entry): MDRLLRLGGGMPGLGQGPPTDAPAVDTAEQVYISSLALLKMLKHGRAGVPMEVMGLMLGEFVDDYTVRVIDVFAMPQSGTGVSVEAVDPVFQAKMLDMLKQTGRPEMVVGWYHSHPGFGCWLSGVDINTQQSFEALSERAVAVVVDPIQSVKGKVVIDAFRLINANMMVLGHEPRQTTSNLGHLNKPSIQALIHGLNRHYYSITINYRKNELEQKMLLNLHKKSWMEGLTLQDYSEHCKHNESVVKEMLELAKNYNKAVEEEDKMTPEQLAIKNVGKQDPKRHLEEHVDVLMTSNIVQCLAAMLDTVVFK

Cc1cccc2nc(CCNC(=O)CCl)cn12.Cl
inactive: USP42 -0.108 | USP46 -0.0973 | USP47 0.216 | USP48 -0.0534 | USP5 -0.101 | USP54 0.94 | USP7 -0.308 | USP8 -0.222 | USP9X -0.455 | UniProt O00487 -0.163

From the supplement of paper PMC11732987, “Enantioselective OTUD7B fragment discovery through chemoproteomics screening and high-throughput optimisation” (Communications Chemistry, 2025)
